Data reported in PubChem BioAssay AID624330 (Southern Research Specialized Biocontainment Screening …, 2012).
Among all 340,000 compounds or so, about 2,100 (0.62%) were called active.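 How the source made its calls: active means first-screen hits whose inhibition reached a set limit at any dose in the follow-up dose series; inconclusive means inhibition above the set first-screen limit but never retested; inactive means the rest.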 The list is a sample of the results. Results with a measured potency or affinity are listed apart.

Target: Rac GTPase-activating protein 1 (Homo sapiens) (UniProt Q9H0H5)
Experiment: MgcRacGAP GTPase-activating activity inhibitors, confirmation, biochemical, ADP Hunter fluorescence, primary and confirmatory (AID 624330);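 further: fluorescence reports GDP produced by GAP-driven GTP hydrolysis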
Settings: MgcRacGAP-stimulated Rac1 GTP hydrolysis, at 30 µM, hits give high values, GST-tagged Rac1 F28L mutant substrate

Rac GTPase-activating protein 1 (Homo sapiens), sequence (Q9H0H5 whole entry, looked up): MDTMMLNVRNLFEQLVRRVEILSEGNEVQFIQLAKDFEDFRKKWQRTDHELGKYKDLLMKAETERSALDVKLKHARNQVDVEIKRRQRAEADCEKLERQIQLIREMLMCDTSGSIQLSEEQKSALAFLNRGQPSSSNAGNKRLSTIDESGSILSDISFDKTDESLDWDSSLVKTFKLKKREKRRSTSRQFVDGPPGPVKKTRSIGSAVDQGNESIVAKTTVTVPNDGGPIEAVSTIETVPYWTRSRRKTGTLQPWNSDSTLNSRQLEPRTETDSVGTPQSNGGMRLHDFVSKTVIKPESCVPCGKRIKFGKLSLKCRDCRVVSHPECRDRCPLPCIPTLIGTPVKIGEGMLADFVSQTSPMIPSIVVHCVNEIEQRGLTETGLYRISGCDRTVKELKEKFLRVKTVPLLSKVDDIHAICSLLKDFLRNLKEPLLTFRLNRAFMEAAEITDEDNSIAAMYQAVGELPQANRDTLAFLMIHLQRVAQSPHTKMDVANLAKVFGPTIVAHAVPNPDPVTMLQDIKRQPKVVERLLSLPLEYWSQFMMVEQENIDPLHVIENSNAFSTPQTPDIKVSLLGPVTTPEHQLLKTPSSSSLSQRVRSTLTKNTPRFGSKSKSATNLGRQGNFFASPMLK

inhibition, inactive:
CCn1ncc([N+](=O)[O-])c1C(=O)Nc1c(C)nn(Cc2ccc(F)cc2)c1C -5.73%, CN(C)S(=O)(=O)N1CCN(Cc2ccccc2)CC1 -9.47%, COc1cccc(C(=O)NC2(C(F)(F)F)N=C3SCCN3C2=O)c1 (centres undefined) 8.58%, COc1ccc(C(=O)N/N=C(/C)c2cccc(NC(=O)c3ccccc3F)c2)cc1 6.03%, Cc1nc2ccccc2c(=O)n1NC(=O)Cc1ccc(Br)cc1 1.21%, C=CCc1c(C)nc(-c2ccccc2)nc1Nc1ccccc1O -2.42%, C=CCc1c(C)nc(-c2ccccc2)nc1N/N=C/c1ccccc1 9.45%, COc1ccc(NC(=O)CN2C(=O)C(C)Oc3ccccc32)c(OC)c1 (centres undefined) 9.91%, CC(C)(C)C(=O)NCc1ccc(C(=O)CSc2nnc3n2CCCCC3)s1 9.14%, CCOc1ccc(C(CC(=O)O)NC(=O)c2ccco2)cc1OC (centres undefined) 5.75%, Cc1cc(N/N=C/c2ccc(O)cc2O)nc(-c2ccccc2O)n1 9.61%, Oc1ccc(/C=N/Nc2ccc3ccccc3c2)c(O)c1 9.51%, COc1cccc(/C=N/Nc2cc(Cl)nc(C)n2)c1O -19.7%, Cc1cc(N/N=C/c2ccc(O)cc2O)c2ccccc2n1 -8.64%, Oc1ccc(/C=N/Nc2cccc3cccnc23)c(O)c1 0.03%, Oc1cccc(C=NNc2ccccn2)c1 2.05%, Cc1ccc(-c2c(C(=O)NC(C)C)oc(=O)c3ccccc23)cc1 5.65%, CCCCSc1ncnc2c1ncn2C1CCCCO1 (centres undefined) 0.67%, CC12CCC(C(=O)Nc3cc(Cl)ccc3Cl)(C(Br)C1=O)C2(C)C (centres undefined) 8%, CC(=O)/C(=C/N(C)C)Sc1ccc(C)cc1 -4.58%, COC(=O)[C@@]12CCCN1[C@H](c1ccc(-c3ccccc3)cc1)[C@@H]1C(=O)N(C)C(=O)[C@@H]12 10.8%, O=C(COC(=O)CCS(=O)(=O)c1ccc(Cl)cc1)Nc1ncc(Cl)cc1Cl -0.72%, CCOc1ccc(N2C(=O)S/C(=C\c3ccc(O)c(OCC)c3)C2=O)cc1 9.4%, NC1=NC(=O)S/C1=C\c1ccc(F)cc1 -6.63%, COc1ccc(/C=C2\SC(=O)N=C2N)cc1OC -3.06%, CC(C)(C)c1ccc(/C=C2\SC(=O)N=C2N)cc1 2.11%, C=CCOc1ccc(/C=C2\SC(N)=NC2=O)cc1OC 7.81%, NC1=NC(=O)/C(=C\c2ccc(O)c([N+](=O)[O-])c2)S1 2.32%, CCN=C1S/C(=C\c2cc(OCC)c(O)cc2Br)C(=O)N1CC 14.2%, CCN=C1S/C(=C\c2ccc(OCC)c(OC)c2)C(=O)N1CC 2.65%, C/C=C/c1ccc(OCCN2CCc3ccccc3C2)c(OC)c1 17.9%, Cc1ccc(C)c(NC(=O)CN(C)C(=O)c2cc([N+](=O)[O-])ccc2N2CCOCC2)c1 5.45%, Cc1ccc(SCC(=O)OCC(=O)N(CC(C)C)C2CCS(=O)(=O)C2)cc1C (centres undefined) 9.24%, O=C(COC(=O)COc1ccc(Cl)cc1Br)NC1CC1 -1.39%, O=C(NCCN1CCOCC1)c1ccc(CS(=O)c2ccccc2Cl)o1 (centres undefined) -0.13%, COc1ccc(N2CCN(Cc3nc4sc(C)c(C)c4c(=O)[nH]3)CC2)cc1 -6.7%, COc1ccc(/C=C2/NC(=O)N(Cc3ccccc3F)C2=O)cc1OC 5.3%, COc1cc(/C=C2/NC(=O)N(Cc3ccccc3F)C2=O)cc(OC)c1O 26.3%, CSc1ccc(CN2CCC(n3nccc3NC(=O)C3CCOC3)CC2)cc1 (centres undefined) 3.42%, Cc1ccc[n+](CC(=O)Nc2ccc(C)c(C)c2)c1 -1.74%, CC(=O)c1ccc(NC(=O)C[n+]2cccc(C)c2)cc1 8.06%, Cc1ccc(NC(=O)CCc2ccc(C)o2)cc1 -3.13%, CC(=O)Nc1ccc(NC(=O)CCc2ccc(C)o2)cc1 10.6%, CCOC(=O)C1C(c2cc(OC)c(O)c(OC)c2)NC(=S)NC1(O)C(F)(F)F (centres undefined) 4.21%, Cc1ccc(CNC(=O)C(c2ccccc2)c2ccccc2)cc1 6.74%, COc1ccc(S(=O)(=O)NNC(=O)c2cc3ccccc3o2)cc1 9.6%, O=C(NC1CC1)c1cc(F)c(F)cc1Cl 6.75%, O=C(/C=C/c1ccc(Br)o1)Nc1nccs1 -0.09%, O=C(Nc1ccc2c(c1)OC1(CCCC1)O2)C1CC1 9.85%, Nc1ccc2c(c1)OC1(CCCCC1)O2 22.8%, CC(O)[C@H]1CNC(=O)C(=O)N1CCc1cccc(F)c1 (some centres undefined) 5.42%, COc1ccccc1N1CCN(Cc2ccc(Br)o2)CC1 29.6%, COc1cc(CN2CCN(c3cccc(C)c3C)CC2)cc(OC)c1O 27%, COc1ccc(CN2CCC(C(=O)N3CCN(c4ccccc4F)CC3)CC2)cc1OC 8.86%, CCOc1ccc(CN2CCC(C(=O)N3CCN(c4ccccc4F)CC3)CC2)cc1OC 23.7%, COc1ccccc1N1CCN(Cc2ccsc2)CC1 25.3%, CCN1CCN(C(=O)C2CCN(Cc3cc(Cl)ccc3O)CC2)CC1 12.1%, COc1cc(CN2CCC(C(=O)N3CCN(c4ccccc4F)CC3)CC2)cc(OC)c1O 23.4%, O=C(C1CC1)N1CCN(Cc2ccccc2)CC1 7.23%, CCC(C)NC(=O)C1c2ccccc2C(=O)N1Cc1ccc(F)cc1 (centres undefined) 8.48%, COc1ccc(NC(=O)CCCC(=O)O)cc1Cl 4.87%, CC(=O)c1ccc(S(=O)(=O)NCCC(=O)OC(C)C(=O)Nc2ccc(F)cc2)cc1 (centres undefined) 5.33%, N#C/C(=C\c1cn(CC(=O)N2CCCCC2)c2ccccc12)C(=O)NCc1ccc2c(c1)OCO2 8.24%, Cc1cc(NC(=O)c2ccc(C#N)cc2)n(-c2ccccn2)n1 4.99%, N#Cc1ccc(OCc2nnc(SCC(=O)N3CCCc4ccccc43)n2-c2ccccc2)cc1 3.45%, CCCCN(C)CCNC(=O)Cn1c(=O)sc2ccccc21 5.94%, NC(N)=Nc1ccc(C=C2C=Cc3ccccc32)cc1 1.28%, C=CCN(CC=C)Cc1nc(N)nc(Nc2ccccc2C)n1 6.1%, CC1(C)CC(=O)C([N+](=O)[O-])=C(NCCCC(=O)O)C1 6.3%, CCOC(=O)CN=C1CC(C)(C)CC2=C1Sc1ncnc(N(C)C)c1N2 6.53%, Cc1ccc(S(=O)(=O)/N=C/N(C)C)cc1 4.85%, O=C(NCc1ccco1)c1ccc(S(=O)(=O)N2CCOCC2)cc1 12.1%, CCOC(=O)c1ccc(NC(=O)Nc2c(C)nn(C)c2C)cc1 6.05%, COc1ccc(CCNc2ccc(N3C(=O)CC(C)C3=O)cc2[N+](=O)[O-])cc1 (centres undefined) 3.45%, CC1CC(=O)N(c2ccc(NCCc3ccccc3)c([N+](=O)[O-])c2)C1=O (centres undefined) 12.4%, COCCNC(=O)C1CCCN(S(=O)(=O)c2c(C)noc2/C=C/c2cccs2)C1 (centres undefined) 5.26%, Cc1cc(C)c(N)cc1C 5.41%, Cc1cc(Cc2cc(C)c(N)cc2C)c(C)cc1N 11.3%, COc1ccc(S(=O)(=O)N(C)C[C@H]2Oc3c(NC(=O)C4CC4)cccc3C(=O)N([C@H](C)CO)C[C@@H]2C)cc1 13.9%, CCc1ccc(Nc2oc(C)cc(=O)c2C(C)=O)cc1 2.6%, CC(=O)c1c(Nc2cccc(F)c2)oc(C)cc1=O 8.68%, O=C(c1cccc(NS(=O)(=O)c2ccc(Br)cc2)c1)N1CCN(c2ccccc2O)CC1 -1.11%, CC(O)CNc1nc2ccccc2n1CC(=O)NC12CC3CC(CC(C3)C1)C2 (centres undefined) -6.35%, O=C(Nc1ccccc1)c1cccc(NC(=O)c2ccco2)c1 11.5%, CCc1cc(OCCCCNCc2ccccc2)ccc1Cl 28.9%, O=[N+]([O-])c1ccccc1OCCCNCc1ccccc1 21.2%, CCOc1ccc(OCCOCCNCCOC)cc1 12.8%, O=[N+]([O-])c1ccccc1OCCOc1ccccc1[N+](=O)[O-] 7.67%, Clc1cccc(Cl)c1OCCOCCNCc1ccccc1 22.1%, Cc1cc(OCCOCCN(C)C)ccc1Cl 9.69%, CCCOc1ccc(OCCOCCNCc2ccccc2)cc1 19.2%, Cc1cc(Cl)cc(C)c1OCCNCc1ccccc1 26.3%, CC1(c2nnc(-c3cccc(Cl)c3)o2)CC(c2ccccc2)=NO1 (centres undefined) 6.54%, CCN(CC)CCCNC(=O)C1CCCN(c2nnc(N3CCCC3=O)s2)C1 (centres undefined) 8.15%, Cc1ccccc1C(=O)N1CCC(C(=O)Nc2ccccn2)CC1 3.54%, CC1CCCC(C)N1CC(O)COC1CCC(C(C)(C)C)CC1 (centres undefined) 8.37%, CC(C)(C)c1cccc(OCCCSc2ncccn2)c1 4.61%, O=C(N/C(=C/c1ccc(Br)cc1)C(=O)N1CCCCC1)c1ccccc1F 8.71%, COCCNCCCCOc1c(Cl)cc(C)cc1Br 27.8%, Cc1cc(Cl)c(OCCCNCc2ccccc2)c(Br)c1 30.3%, C=CCNCCCCOc1c(Cl)cc(C)cc1Br 29.7%, Cc1ccc(OCCNCc2ccccc2)c(C)c1 20.6%, Cc1cc(C)c(C)c(OCCOCCNCc2ccccc2)c1 17.1%, Cc1cc(C)c(OCCCNCc2ccccc2)c(Br)c1 26.8%
